# Among all 1,400 compounds or so, about 940 (67%) were called active. About 27% were inconclusive and are not listed. Calls come from the whole dose curve. So high a share suggests a set chosen from earlier hits. The list is a sample of the results.
# Target: Atrial natriuretic peptide receptor 2 (Homo sapiens) (UniProt P20594)
# Test: Natriuretic polypeptide receptor (hNpr2) antagonism - Subtype selectivity assay; note: nearly all actives have a fitted effect of over 70% in size
# Conditions: HEK293 hNpr2 GloSensor cGMP luminescence, CNP-stimulated; series mostly up to 57.6 µM; activity change, negative = inhibition: at the top concentration
# Procedure: F. Fan, B. F. Binkowski, B. L. Butler, P. F. Stecha, M. K. Lewis, K. V. Wood, Novel genetically encoded biosensors using firefly luciferase. ACS Chem Biol 3, 346-351 (2008).
# PROTOCOL TABLE (as described by Inglese J, Shamu CE and Guy RK. 2007) SEQUENCE No. (e.g., 1, 2, 3, etc.); PARAMETER (e.g., Cells, Incubation, Reagent, etc.); VALUE and DESCRIPTION. 1. Cells. Seed 1500 HEK293 cGMP-sensor cells expressing hNpr2 per well in 4uL into Greiner 1536-well white/solid bottom high base, TC plates. 2. Incubation. Incubate plated cells at 37C in 5% CO2, 95% RH overnight. 3. Reagent. Add 1uL per well GloSensor reagent from Promega (2% final concentration) or CO2 independent media vehicle control to respective columns of Greiner 1536-well plates. 4. Incubation. Incubate plated cells at ambient temperature for 2 h., protect from light. 5. Compounds. Library compounds and DMSO vehicle control added at 23nL per well, transferred by Pin Tool. 6. Incubation. Incubate plated cells for 30 min. at ambient temperature, protect from light. 7. Detector. GloSensor baseline pre-read luminescence measured using CCD-based camera (Viewlux). 8. Compound. Add 1uL of hNppC peptide to 1 nM final concentration to stimulate hNpr2 or CO2 independent media as vehicle control. 9. Incubation. Incubate treated cells at ambient temperature for 20 min., protect from light. 10. Detector. GloSensor post-hNppC luminescence measured using CCD-based camera (Viewlux). NOTES (numbers refer to Sequence numbers above) 1. HEK293 cells expressing hNpr2 and GIP/pGS-40F were grown to 85-95% confluence (48-72 h) in T175 culture flasks (CO2 independent media supplemented with 10% FBS, 1% Pen/Strep antibiotics, and 1 ug/mL puromycin). Trypsinize and harvest cells from T175 culture flasks and filter through 40 um cell strainer. Cells counted with Invitrogen Countess (30,000,000 - 50,000,000 cells/flask). Cells diluted to a final concentration of 375 cells/uL in CO2 independent media and a Millipore multidrop used to dispense 1500 cells per well (4uL/well) into 13 1536-well Greiner White/Solid bottom, high base tissue-culture treated (TC) plates and one Aurora 1536-well Black/Clear bottom, low base, TC plate (for visual inspection of cell health throughout the duration of the assay). 2. Cells incubated for 24 h. at 37C in 95% RH incubator with metal lid having gas-exchange holes. 3. Prepare GloSensor Reagent (Promega): Reconstitute GloSensor luciferase substrate by adding 8.2mL Hepes buffer to 250mg substrate, mix well, protect from light and stored at -80C. Prepare a fresh 12% GloSensor solution in CO2 independent supplemented plating media (see above). Mix well and store at ambient temperature, protected from light. 1uL 12% GloSensor Luciferase Reagent added (2% final concentration) to respective columns of 13 x 1536-well Greiner plate with BioRaptr, 1uL CO2 independent plating media added to respective columns as vehicle control with BioRaptr. 4. Cells incubated for 2 h. at ambient temperature, protected from light with metal lid having gas-exchange holes. 5. 23nL of library compounds or DMSO vehicle control transferred to 13 Greiner white/solid bottom high base, TC plates in 11 interplate 1:3 titrations (see Yasgar, A. et al. 2008) with Pintool. 6. Cells incubated for 30-50 min. at ambient temperature protected from light with metal lid having gas-exchange holes. 7. Read cellular baseline GloSensor luminescence in presence of test library compounds on the ViewLux [Exposure = 10 s.; Gain = High; Speed = Slow; and Binning = 2X.] 8. hNppC peptide agonist solution prepared at 1 mM (in H2O) stock concentration. From this a working dilution was prepared at 6 nM in CO2 Independent media. 1uL of 6 nM hNppC agonist (1 nM final concentration) or CO2 Independent media vehicle control dispensed into respective columns of 13 x Greiner 1536-well white/solid bottom, tissue culture plates with BioRaptr. 9. Cells incubated for 20 min. at ambient temperature, protected from light with metal lid having gas-exchange holes. 10. […]
# Potency is the fitted concentration of half-maximal effect.
# Chain of Atrial natriuretic peptide receptor 2 (Homo sapiens) (P20594 whole entry, looked up): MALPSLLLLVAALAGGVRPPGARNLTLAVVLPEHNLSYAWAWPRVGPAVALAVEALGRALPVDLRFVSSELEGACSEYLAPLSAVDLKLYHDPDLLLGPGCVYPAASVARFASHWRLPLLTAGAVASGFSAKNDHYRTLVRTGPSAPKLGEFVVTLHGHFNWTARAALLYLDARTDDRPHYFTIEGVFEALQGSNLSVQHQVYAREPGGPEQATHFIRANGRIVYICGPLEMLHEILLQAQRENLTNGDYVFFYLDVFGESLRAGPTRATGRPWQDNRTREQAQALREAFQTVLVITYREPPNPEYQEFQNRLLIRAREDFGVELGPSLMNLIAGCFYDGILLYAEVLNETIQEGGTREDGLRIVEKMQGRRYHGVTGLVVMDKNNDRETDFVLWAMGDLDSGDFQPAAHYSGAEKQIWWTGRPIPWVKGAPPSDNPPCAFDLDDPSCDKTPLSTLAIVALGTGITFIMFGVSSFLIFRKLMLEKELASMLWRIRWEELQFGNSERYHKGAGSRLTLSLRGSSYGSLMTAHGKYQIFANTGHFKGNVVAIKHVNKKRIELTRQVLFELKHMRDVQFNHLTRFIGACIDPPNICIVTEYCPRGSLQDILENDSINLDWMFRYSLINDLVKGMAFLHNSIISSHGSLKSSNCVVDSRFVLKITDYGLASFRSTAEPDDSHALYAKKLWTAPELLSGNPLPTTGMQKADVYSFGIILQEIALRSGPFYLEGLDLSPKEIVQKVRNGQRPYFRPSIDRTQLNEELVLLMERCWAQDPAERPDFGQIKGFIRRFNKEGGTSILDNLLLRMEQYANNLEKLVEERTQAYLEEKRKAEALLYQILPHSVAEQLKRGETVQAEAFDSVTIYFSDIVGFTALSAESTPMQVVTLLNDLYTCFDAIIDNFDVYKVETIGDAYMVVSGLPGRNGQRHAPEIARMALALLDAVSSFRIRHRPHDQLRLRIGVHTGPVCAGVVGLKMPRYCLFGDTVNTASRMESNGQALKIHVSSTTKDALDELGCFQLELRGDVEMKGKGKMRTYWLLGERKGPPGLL
Structure (SMILES),Potency,"activity change, negative = inhibition"
Cc1nc(-c2ccncc2)ncc1C(C)Nc1ncnc(C)c1C (centres undefined),17.2 µM (active),
COc1ccccc1Nc1cnc2ccc(N(C)Cc3cccnc3)nn12,28 µM (active),
O=[S+]1([O-])NCC2(CCCN(Cc3ccc(C(F)(F)F)cc3)C2)Oc2ncccc21 (centres undefined),15.3 µM (active),
O=C(c1ccc(F)cc1Cl)N1CCC(n2cc(-c3nc(-c4ccccc4)no3)nn2)C1 (centres undefined),5.44 µM (active),
O=C(c1cc(F)ccc1Cl)N1CCN(c2cc(-c3ccc(F)cc3)[nH]n2)CC1,24.3 µM (active),
O=C(c1ccc(Cl)cc1)N1CCCC(n2cc(-c3nc(-c4ccccc4)no3)nn2)C1 (centres undefined),21.7 µM (active),
O=C(NCc1nnc2cc(-c3nc(C4CC4)no3)ccn12)c1ccc(F)cc1Cl,13.7 µM (active),
CCN(CCCNC(=O)c1nnn2cc(-c3ccccc3)[nH]c(=O)c12)c1ccccc1,,-25.7% (inactive)
Cc1nn2c(c1-c1ccccc1-c1ccccc1)N(CC1CC1)CCC2,3.14 µM (active),
COc1ccc(OCC2(C)COc3ccc(C(=O)Nc4cccnc4)cc3N2)cc1 (centres undefined),35.3 µM (active),
CN1CCN(C(=O)C(C)(C)Oc2nn(Cc3cccc(Cl)c3)c3ccccc23)CC1,19.8 µM (active),
COc1ccc(C(=O)N2CCC(n3cc(-c4nc(C(C)C)no4)nn3)CC2)cc1F,,-20.8% (inactive)
O=C1c2cnc(-c3ccc(Cl)cc3)nc2OCCN1Cc1ccccc1,35.3 µM (active),
Cc1c[nH]c(CN2CCCC(CCc3ccc(F)cc3F)C2)c(C)c1=O (centres undefined),3.85 µM (active),
CN(Cc1csc(-c2ccccc2)n1)c1cc(C2CC(O)C2)nc(N)n1 (centres undefined),3.85 µM (active),
COc1ccc(CN2C(=O)CO[C@H]3CN(Cc4ccc5c(c4)OCO5)C[C@H]32)cc1,31.4 µM (active),
CC(C)c1cc(C(=O)N2CCC(n3cc(-c4ccccn4)nn3)CC2)n(C)n1,19.3 µM (active),
C1CCC(COCCc2noc(C3CNC3)n2)C1,21.7 µM (active),
COc1ccc(CC(=O)N2CCC(Cc3nc(-c4ccccc4)no3)CC2)cc1OC,15.3 µM (active),
CN(C)CCNC(=O)C(C)(C)Oc1nn(Cc2cccc(Cl)c2)c2ccccc12,31.4 µM (active),
COc1ccc(-c2noc(CC3CCN(C(=O)CC4CCCCC4)CC3)n2)cc1,12.2 µM (active),
O=C(c1ccccn1)N1CC(Oc2ccc(-c3noc(C4CC4)n3)cc2)C1,19.3 µM (active),
Cc1cc(N2CCCC(Cn3cc(Cc4ccccc4)nn3)C2)nc(N)n1 (centres undefined),9.68 µM (active),
CCc1ccc(C(=O)N2CCN(c3cc(-c4ccc(F)cc4)[nH]n3)CC2)cc1,21.7 µM (active),
OC1(Cc2cc(-c3ccccc3)no2)CCN(c2ncncn2)CC1,8.62 µM (active),

Structure (SMILES),Potency,"activity change, negative = inhibition"
O=C(NCC1CC1)c1nc2c(o1)CCN(Cc1cccc(F)c1F)CC2,28 µM (active),
COc1ccc(-c2noc(CC3CCN(C(=O)Cc4ccc(OC)c(OC)c4)CC3)n2)cc1,5.44 µM (active),
COc1ccc(CCNC(=O)c2noc(-c3ccc(C)cc3)n2)cc1OC,21.7 µM (active),
COc1cccc(-c2noc(CC3CCN(C(=O)c4ccc(F)cc4)CC3)n2)c1,6.11 µM (active),
COc1cccc(NC(=O)Cn2c(N(C)Cc3ccccc3)nc(C)cc2=O)c1,12.2 µM (active),
Cc1ccc2c(c1)nc1n2[C@@H](CNS(=O)(=O)c2ccccc2)COC1,31.4 µM (active),
COc1ccc(C2Cn3nnc(C(=O)N4CCN(C(=O)c5cccc(Cl)c5)CC4)c3CO2)cc1 (centres undefined),15.3 µM (active),
O=C1NCN(Cc2ccc(Cl)cc2)C12CCN(Cc1ccccc1)CC2,19.3 µM (active),
O=C(c1ccc(F)cc1F)N1CCN(c2cc(-c3ccc(Cl)cc3)[nH]n2)CC1,19.3 µM (active),
O=c1[nH]c(C2CCCN(Cc3ccccn3)C2)nn1-c1ccc(Cl)cc1 (centres undefined),10.9 µM (active),
O=C(c1ccc2cc[nH]c2c1)N1CCC2(CC1)N=C(c1ccc(Cl)cc1)NO2,21.7 µM (active),
Cc1cccc(CN2CCc3nc(C(=O)Nc4ccc(Cl)cc4)oc3CC2)c1,12.5 µM (active),
O=C(c1ccccc1)N1CCNc2cnc(Nc3cccc(C(F)(F)F)c3)nc2C1,28 µM (active),
O=C(c1ccccc1)N1CCC(C(=O)N2CCC(Cc3nc(-c4ccc(F)cc4)no3)CC2)CC1,19.3 µM (active),
O=C(Cc1c[nH]c2ncc(-c3ccccc3F)cc12)N1CCOCC1,15.7 µM (active),
Cc1noc(C)c1-c1cc(-c2ccccc2Oc2ccccc2)cn2cncc12,11.1 µM (active),
COc1cccc(CNC(=O)Cn2c(N(C)Cc3ccccc3)nc(C)cc2=O)c1OC,27.3 µM (active),
CC(C)(C)c1csc(NC(=O)c2ccc3c(c2)OCCN(C2CCC2)C3)n1,35.3 µM (active),
CC1(C(=O)NCc2ccc3c(c2)OCO3)CCc2cnc(NCc3ccccc3)nc21 (centres undefined),35.3 µM (active),
Cc1ccc(C(=O)N2CCN(c3cc(-c4ccc(Cl)cc4)[nH]n3)CC2)c(C)c1,9.68 µM (active),
O=C1Nc2ccccc2CN(Cc2ccccc2)C12CCNCC2,17.2 µM (active),
CC1=NS(=O)(=O)N(C)C=C1C(=O)OCc1nc(-c2ccc(C)cc2)no1,13.7 µM (active),
Cc1ccc2nc(C3CCCN(Cc4ccc(C#N)cc4)C3)[nH]c(=O)c2c1 (centres undefined),24.3 µM (active),
Cc1ccc(OCc2nc(C3CCN(C(=O)CCc4nc5ccc(Cl)cc5[nH]4)CC3)no2)cc1,24.3 µM (active),

# Source: PubChem BioAssay AID1347046 (National Center for Advancing Translational Sciences (NCATS), 2019)
